# PubChem BioAssay
# The source made the active and inactive calls.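 Rule for the calls, unless noted: active = compound raises GLP1 secretion from the human gut endocrine cells, with no numeric limit stated; inactive = the rest.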
# Tests used:
# [1] = Wnt pathway potentiators raising nuclear beta-catenin – imaging, WNT3A-conditioned medium, mouse C2C12, NPC library, primary screen (AID 1117326; in the data active = nuclear beta-catenin stimulation mostly above about 4.2%, no sharp cut-off; inactive = mostly below about 10%; note: reference of the scale not given here); settings: stronger effect = higher value
# [2] = stimulators of insulin release from INS-1E, primary screen, cell-based, 5 mM glucose, NPC library (AID 1117329;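 active = compound raises insulin release from rat beta cells at 5 mM glucose, no numeric limit stated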; note: reference of the scale not given here); settings: rat INS-1E insulin secretion, at 10 µM, stronger effect = higher value
# [3] = growth inhibition of GSK3B-pretreated HCT116 cells – cell-based, CellTiter-Glo, 0.2 to 20 µM (AID 1117336;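 active = compounds lowering colon cancer cell viability after pretreatment blocking the GSK3B kinase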); settings: HCT116 viability after GSK3B inhibitor, at 20 µM, stronger effect = higher value
# [4] = inhibition of endothelial tube formation, primary screen, imaging, VEGF stimulated, CD31 staining, tube area, NPC library (AID 1117340;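 active = compound that reduces growth-factor-driven endothelial tube area in a mixed cell culture, no cutoff stated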); settings: VEGF-stimulated ADSC/ECFC co-culture, at 10 µM, stronger effect = higher value
# [5] = GLP1 release stimulators, primary, NCI-H716, NPC library (AID 1117341); settings: NCI-H716 cells, at 10 µM, stronger effect = higher value; note: reference of the scale not given here
# [6] = HCT116 colon cancer cell growth inhibition, primary screen, CellTiter-Glo luminescence, NPC library (AID 1117342;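 active = compounds that lower survival of HCT116 colon cancer cells in the luminescence readout, no numeric limit stated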); settings: at 20 µM (top of the series)
# [7] = reduced SW480 viability measured with CellTiter-Glo, NPC library, primary (AID 1117343;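 active = compounds that lower viability of the colon cancer cells in the luminescence readout, with no numeric limit stated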); settings: CellTiter-Glo luminescence; at 20 µM (top of the series)
# [8] = NPC library primary testing for decreased DLD-1 cell viability via CellTiter-Glo (AID 1117346;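 active = compounds that lower survival of DLD-1 colon cancer cells in the luminescence readout, no cutoff given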); settings: DLD-1 viability, CellTiter-Glo luminescence; at 20 µM (top of the series)
Structure (SMILES),nuclear beta-catenin stimulation ([1]; at 10 µM),"nuclear beta-catenin stimulation ([1]; stimulation, at 2 µM)",insulin secretion stimulation [2],viability decrease [3],tube area decrease [4],GLP1 secretion stimulation [5],inhibition of viability [6],viability decrease (inhibition) [7],viability decrease (inhibition) [8]
CC[C@@]1(c2ccccc2)NC(=O)N(C)C1=O,0.1% (inactive),0.6%,-0.2% (inactive),2.35% (inactive),0.1% (inactive),-0.6% (inactive),-10.2% (inactive),11.6% (inactive),-9.4% (inactive)
CC(C)=CCNc1ncnc2c1ncn2[C@@H]1O[C@H](CO)[C@@H](O)[C@H]1O,4.6% (inactive),1.9%,1.8% (inactive),109% (active),106% (active),0.8% (inactive),111% (active),110% (active),101% (active)
CCCCCCCCCCC(CO)CCCCCCCC (centres undefined),-0.6% (inactive),-0.4%,-0.5% (inactive),11.5% (inactive),-3.9% (inactive),-4% (inactive),5.07% (inactive),14.5% (inactive),-17.6% (inactive)
Nc1ccc(/C=C/c2ccc(N)cc2S(=O)(=O)O)c(S(=O)(=O)O)c1,0.5% (inactive),0.9%,0.1% (inactive),-4.75% (inactive),-11.3% (inactive),-0.8% (inactive),-10.1% (inactive),13% (active),-4.05% (inactive)
CCOc1c(N2CCOCC2)cnn(C)c1=O,-0.3% (inactive),4.4%,1.5% (inactive),-36.6% (inactive),4.1% (inactive),0.1% (inactive),11.2% (inactive),7.7% (inactive),-14.1% (inactive)
O=C(O)c1cc(O)c2c(c1)[O][Bi][O]2,-2.2% (inactive),1%,-0.6% (inactive),-0.3% (inactive),11.1% (inactive),-0.5% (inactive),4.4% (inactive),26.3% (inactive),0.3% (inactive)
CC(=O)N/N=C/c1ccc([N+](=O)[O-])o1,9.9% (inactive),-0.2%,-3.3% (inactive),16.4% (inactive),20.9% (inactive),5.7% (inactive),9% (inactive),104% (active),80.5% (active)
COc1cccc(CCc2ccccc2OCC(CN(C)C)OC(=O)CCC(=O)O)c1 (centres undefined),-0.6% (inactive),3.9%,11.9% (inactive),53.9% (active),0.9% (active),8.6% (inactive),72.9% (active),87.5% (active),21.8% (inactive)
Cc1ccc(-c2ccccc2C#N)cc1,1.4% (inactive),6.2%,0.25% (inactive),3.2% (inactive),-5.1% (inactive),2.4% (inactive),-1.3% (inactive),-24.5% (inactive),-11% (inactive)
CCCCCC=CCC=CCCCCCCCC(=O)OCC,1.6% (inactive),-0.5%,-1.8% (inactive),-40% (inactive),7.8% (inactive),8.5% (inactive),17.5% (inactive),30.9% (inactive),54.5% (active)
O=C(c1ccco1)N1CCNCC1,4.5% (inactive),-0.4%,0.1% (inactive),-3.6% (inactive),-16.6% (inactive),-0.5% (inactive),-8.9% (inactive),-21.1% (inactive),5.4% (inactive)
CC(C)C[C@@H](N)C(=O)O,3.4% (inactive),1.7%,-0.8% (inactive),-7.15% (inactive),11.2% (inactive),0.3% (inactive),9.1% (inactive),3.6% (inactive),-1.8% (inactive)
CC(C)(C)C1CCC(CC2=C(O)c3ccccc3C(=O)C2=O)CC1 (centres undefined),2% (inactive),-0.5%,-0.2% (inactive),110% (active),109% (active),5.8% (inactive),106% (active),140% (active),98.4% (active)
COC(=O)c1cc(S(N)(=O)=O)ccc1OC,0.9% (inactive),1.4%,-0.15% (inactive),-6.1% (inactive),1.6% (inactive),0.1% (inactive),-5.9% (inactive),-8.9% (inactive),-2.9% (inactive)
CC(NN)c1ccccc1 (centres undefined),1.9% (inactive),-2.2%,3.35% (inactive),13.8% (inactive),-6.7% (inactive),-0.4% (inactive),9.9% (inactive),4.9% (inactive),14.8% (inactive)
CCOC(=O)c1cc(=O)c2c(OCC(COc3cccc4oc(C(=O)OCC)cc(=O)c34)OC(=O)[C@@H](N)CCCCN)cccc2o1,0.5% (inactive),1.2%,-1.2% (inactive),-30% (inactive),4.5% (inactive),7.5% (inactive),-25.1% (inactive),-75% (inactive),-11.5% (inactive)
